The values below come from PubChem BioAssay.

Structures are written as SMILES. Where “and” joins values, the source holds several entries; their conditions need not be identical. Equal values may be shown once. Calls of active or inactive are those of the source.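 How the source made its calls, unless noted: active means inhibition at or above 50% relative to wild type and mutant plate controls; inactive means inhibition below 50%.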

Assay [1] is described as follows: inhibitors of TNFa-induced NFkB p65 translocation, primary screen, imaging, HUVEC, MLSMR starter and 10KST1 sets (AID 438;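 active means inhibition above 20% together with a positive visual image hit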;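 further: compound added about 3h40 before a 20 min TNFalpha stimulation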;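 on inhibition: signal is the nuclear over cytoplasmic p65 intensity ratio per well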). Particulars: HUVEC TNFa-induced p65 nuclear translocation; cell count: measured here: nuclei count (cytotoxicity indicator), at 2.08 µM; inhibition: at 2 µM, stronger effect = higher value, 0% TNFa-plus-vehicle, 100% no-TNFa wells.
Assay [2] can be described thus: reduction of polyQ htt aggregates in cells – imaging, exon1htt(103Q)mCFP cells, high-content imaging, primary screen (AID 483;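 active means visual image review flags a hit and inhibition of aggregation exceeds 20%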;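 further: compound exposure lasted 3 days before fixation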;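 on nuclei count: percent of the per-plate median nuclei count of sample wells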). Particulars: exon1htt(103Q)mCFP cell line, aggregate imaging, at 2 µM; inhibition of aggregation: stronger effect = higher value; nuclei count: measured here: cell count, toxicity.
A short description of assay [3]: endothelial E-selectin expression blockers – imaging, HUVEC, immunofluorescence, MLSMR starter and 10KST1 sets, primary screen (AID 487;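 active means visually confirmed hit in the image check and inhibition above 20%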;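 on inhibition: signal is fraction of cell area covered by stained E-selectin grains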;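 on nuclei count: 100% = median nuclei count of all wells on the same plate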). Conditions: HUVEC TNFalpha-induced E-selectin immunofluorescence imaging, at 2 µM; inhibition: stronger effect = higher value; nuclei count: measured here: cell number, toxicity.
Assay [4] is described as follows: Primary imaging screen for DUSP6 inhibitors that restore phospho-Erk in transfected HeLa cells, chemical complementation (AID 609;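 active means compounds giving at least 50% inhibition in the cell-based MKP-3 phosphatase rescue imaging test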;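 on inhibition: phospho-Erk level distribution per well compared with pooled transfected vehicle control wells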). Particulars: HeLa MKP-3 transfected, phospho-Erk imaging KS statistic, at 10 µM, cells stimulated with TPA for 15 min.
Assay [5] deals with Dual specificity protein phosphatase 6 (Homo sapiens) (UniProt Q16828). The description is as above. Conditions: HeLa MKP-3 transfected, phospho-Erk imaging KS statistic; at 10 µM; stronger effect = higher value; cells stimulated with TPA for 15 min.
The target in assay [6] is Voltage-gated potassium channel subunit beta-2 (Rattus norvegicus) (UniProt P62483). Nature of the assay: inhibitors of rat Kvbeta2 reductase activity – biochemical, NADPH fluorescence, primary screen (AID 622;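 active means fluorescence slope higher than the sample average by over 3 SD, cut at about -0.22 in these data, passing the limit was not always enough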;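 further: slope of raw intensity against log time taken from 70 to 1610 s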). Particulars: recombinant KvBeta, 4-cyanobenzaldehyde reduction, at 10 µM, stronger effect = higher value.
The target is the same in assay [7]. Nature of the assay: enhancers of rat Kvbeta2 NADPH turnover – biochemical, NADPH fluorescence, primary screen (AID 623;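 active means NADPH fluorescence slope more negative than the mean of all samples by about 3 SD, 99.7% confidence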;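 further: fluorescence intensity change per second fitted from 20 to 320 s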). Conditions: Recombinant KvBeta, NADPH fluorescence decrease slope, 10 min; at 10 µM; stronger effect = lower value.
Assay [8] deals with Alpha-2C adrenergic receptor (Homo sapiens) (UniProt P18825). Nature of the assay: compounds altering alpha2C-coupled GIRK flux – cell-based, HEK293 alpha2C/GIRK1/2, thallium flux, primary screen (AID 624;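 active means fluorescence slope after compound addition differing from the mean of all screened samples at 99.7% confidence, in either direction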;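 further: slope of fluorescence ratio to pre-addition baseline per second over 15 to 24 s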). Particulars: thallium flux BTC fluorescence, at 10 µM, actives lie on both sides.
In assay [9] the target is Muscarinic acetylcholine receptor M4 (Homo sapiens) (UniProt P08173). Nature of the assay: M4-linked GIRK flux change, two-sided – cell-based, HEK293 M4/GIRK, thallium flux, BTC-AM, M4 allosteric agonist project, primary screen (AID 625;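 active means fluorescence slope after compound addition differing from the mean of all tested samples at 99.7% confidence, mostly higher but some lower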;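 further: thallium influx through GIRK channels coupled to M4 in HEK293 cells with BTC-AM dye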). Conditions: at 10 µM, actives lie on both sides.
A short description of assay [10]: inhibitors of larval lipid processing in zebrafish, primary screen, whole organism, PED6 fluorescence, gall bladder and intestine (AID 686;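 active means a full or partial loss of lipid-probe fluorescence in the fish gall bladder, intestine or both, judged by eye; inactive means no fluorescence loss, or compound toxic to the fish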;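 further: larvae 5 to 7 days old with five fish per well; signal comes from phospholipase A2 cleavage of quenched PED6 carried via bile; overnight exposure to compound and PED6 before scoring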). Particulars: Zebrafish larvae PED6 lipid processing, fluorescence scoring; screened at 20 µM (by protocol).
Assay [11] in a line: loss of swimming-algae plug formation – whole organism, Chlamydomonas reinhardtii, WT vs cilia-less mutant, absorbance, 96-well, primary screen (AID 463189).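 Further: 0% = wild type cc124 cells in DMSO and 100% = ciliumless bld1 mutant cells.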 Particulars: Chlamydomonas reinhardtii gravitaxis, OD600 absorbance, 2 days; at 10 µM; stronger effect = higher value.
Assay [12] in a line: blockers of RIG-like receptor reporter activation – cell-based, Sendai virus stimulus, luciferase, 10K MLSCN set, TLR/RLR signaling modifier project, primary screen (AID 602276;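 active means inhibition at or above 50% at 10 µM; inactive means inhibition below 50%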;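 further: firefly luciferase from ISG56 promoter only with Renilla not read in this screen; 0% = Sendai virus plus DMSO and 100% = medium plus DMSO without virus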). Conditions: HEK293 RL24 IRF3 luciferase reporter, at 10 µM, stronger effect = higher value. (A reporter such as luciferase makes a cellular process visible.)
A short description of assay [13]: TLR3 IRF3 reporter activation blockers – cell-based, poly I:C stimulus, luciferase, 10K MLSCN set, primary screen (AID 602277;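 active means inhibition of the reporter signal at or above 50%; inactive means inhibition below 50%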). Conditions: HEK293-TLR3 RL24 IRF3 luciferase reporter, at 10 µM, stronger effect = higher value.
The mark [14] stands for this setting: measured here: cell density z-score.
The mark [15] stands for this setting: measured here: nuclear c-Myc green intensity z-score.
Where [16] appears, read: measured here: nuclear pErk red intensity z-score, stronger effect = higher value.

Chain of Alpha-2C adrenergic receptor (Homo sapiens) (P18825 whole entry, looked up): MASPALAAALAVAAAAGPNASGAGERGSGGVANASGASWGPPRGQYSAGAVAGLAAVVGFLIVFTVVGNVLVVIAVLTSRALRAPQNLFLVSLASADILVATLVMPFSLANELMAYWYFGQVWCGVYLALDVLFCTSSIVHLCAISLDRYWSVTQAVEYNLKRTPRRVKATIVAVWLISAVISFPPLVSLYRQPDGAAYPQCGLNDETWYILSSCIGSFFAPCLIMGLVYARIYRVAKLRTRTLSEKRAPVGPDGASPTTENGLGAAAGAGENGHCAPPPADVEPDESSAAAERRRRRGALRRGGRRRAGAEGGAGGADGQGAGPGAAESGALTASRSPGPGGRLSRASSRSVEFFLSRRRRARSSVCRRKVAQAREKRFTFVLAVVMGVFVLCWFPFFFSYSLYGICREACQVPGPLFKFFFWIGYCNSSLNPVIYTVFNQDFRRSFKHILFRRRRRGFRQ
Chain of Voltage-gated potassium channel subunit beta-2 (Rattus norvegicus) (P62483 whole entry, looked up): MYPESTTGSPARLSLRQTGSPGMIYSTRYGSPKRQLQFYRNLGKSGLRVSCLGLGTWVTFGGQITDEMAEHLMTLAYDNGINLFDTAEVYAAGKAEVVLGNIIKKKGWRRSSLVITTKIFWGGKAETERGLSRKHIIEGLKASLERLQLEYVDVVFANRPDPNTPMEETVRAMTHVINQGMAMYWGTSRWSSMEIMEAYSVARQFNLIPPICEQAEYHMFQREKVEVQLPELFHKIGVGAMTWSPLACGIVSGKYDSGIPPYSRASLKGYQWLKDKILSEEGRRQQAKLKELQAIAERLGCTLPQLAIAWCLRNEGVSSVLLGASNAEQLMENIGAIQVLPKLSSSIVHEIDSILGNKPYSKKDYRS
Chain of Dual specificity protein phosphatase 6 (Homo sapiens) (Q16828 whole entry, looked up): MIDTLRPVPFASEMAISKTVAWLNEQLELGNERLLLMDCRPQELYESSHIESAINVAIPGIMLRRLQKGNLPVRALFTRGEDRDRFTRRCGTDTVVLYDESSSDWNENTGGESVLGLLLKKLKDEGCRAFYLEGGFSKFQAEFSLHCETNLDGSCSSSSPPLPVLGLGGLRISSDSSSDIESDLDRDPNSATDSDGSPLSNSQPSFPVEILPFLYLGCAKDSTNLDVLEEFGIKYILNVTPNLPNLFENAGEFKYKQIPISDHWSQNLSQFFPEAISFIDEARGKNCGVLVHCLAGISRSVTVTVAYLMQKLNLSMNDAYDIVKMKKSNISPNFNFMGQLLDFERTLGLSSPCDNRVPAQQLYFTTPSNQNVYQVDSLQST
Chain of Muscarinic acetylcholine receptor M4 (Homo sapiens) (P08173 whole entry, looked up): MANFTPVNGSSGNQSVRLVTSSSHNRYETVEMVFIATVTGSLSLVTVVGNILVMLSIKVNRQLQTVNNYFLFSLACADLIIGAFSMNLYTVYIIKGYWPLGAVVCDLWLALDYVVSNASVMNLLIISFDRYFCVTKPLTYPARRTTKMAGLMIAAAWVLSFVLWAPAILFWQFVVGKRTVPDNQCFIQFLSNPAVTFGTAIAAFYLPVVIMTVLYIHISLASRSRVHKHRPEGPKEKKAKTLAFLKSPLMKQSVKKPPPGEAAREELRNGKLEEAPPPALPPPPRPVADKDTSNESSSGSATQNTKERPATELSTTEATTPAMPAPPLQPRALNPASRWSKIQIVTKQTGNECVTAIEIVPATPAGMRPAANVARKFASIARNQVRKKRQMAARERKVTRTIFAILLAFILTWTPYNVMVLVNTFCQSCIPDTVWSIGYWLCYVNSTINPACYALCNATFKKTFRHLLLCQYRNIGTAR

In the case of `CS(=O)(=O)Nc1ccc([N+](=O)[O-])cc1Oc1ccccc1`, the cell count in [1] was 692. For the same compound, the inhibition is -0.7% (inactive) in assay [1]; -24.1% (inactive) in assay [3]; 11.3% (inactive) in [5]; 9.15% (inactive) and 12.1% (inactive) in assay [11]; 15% (inactive) in assay [12]; 15.8% (inactive) in assay [13]. For the same compound, the inhibition of aggregation in assay [2] is 0% (inactive). Moreover, the figures for the nuclei count in assay [2] and in assay [3] were 95.3% and 124%, respectively. The results for the z-score in [4] (setting [14]), in assay [4] (setting [15]) and in assay [4] (setting [16]) were -0.515, 1.09 and -0.635, respectively. For the same compound, the fluorescence slope in assay [6] is -0.557 (inactive); in assay [9] it was 0.00499 (inactive). Moreover, the NADPH fluorescence slope in [7] was -3.9e-05 (inactive). Besides, the slope in [8] was 0.00467 (inactive). In addition, in assay [10], the outcome is “active; no signal in intestine only”.
For `Cc1cccc(N(C)C(=S)Oc2ccc3ccccc3c2)c1`, the cell count in assay [1] stood at 604. Also, the inhibition in assay [1] is -0.1% (inactive); in assay [3], -124% (inactive); in assay [5], 5.42% (inactive); in assay [11] it was 97.3% (active); in assay [12] it was -6.47% (inactive); in assay [13], -10.7% (inactive). Also, the inhibition of aggregation in assay [2] is 1.5% (inactive). Also, the nuclei count was 115% in assay [2] and 117% in [3]. Further, the figures for the z-score in assay [4] (setting [14]), in assay [4] (setting [15]) and in [4] (setting [16]) were -0.0512, 0.405 and -0.61, respectively. Besides, the fluorescence slope in assay [6] is -0.463 (inactive). The NADPH fluorescence slope in [7] is -2.6e-05 (inactive). In addition, the slope in assay [8] is 0.00625 (inactive). The outcome in assay [10] is “active; weak signal in gallbladder and intestine”.
As for `CC(C)C[C@H](NC(=O)[C@@H]1O[C@H]1C(=O)O)C(=O)NCCCCN=C(N)N`, the cell count in assay [1] turned out to be 565. The inhibition in assay [1] is 1.2% (inactive); in [3], -70.2% (inactive); in assay [5], 3.45% (inactive); in assay [11], 9.72% (inactive); in assay [12], 13.8% (inactive); in assay [13] it was 45.3% (inactive). For the same compound, the inhibition of aggregation in [2] is 14.2% (inactive). Besides, the figures for the nuclei count in assay [2] and in assay [3] were 93.3% and 120%, respectively. For the same compound, the z-score was 0.0952 in assay [4] (setting [14]), -0.437 in [4] (setting [15]) and 0.847 in [4] (setting [16]). In addition, the fluorescence slope in assay [6] is -0.492 (inactive). Moreover, the NADPH fluorescence slope in assay [7] is -4.3e-05 (inactive). In [8], the slope was 0.00515 (inactive). Further, the compound was called inactive in assay [10].
As to `OCC(O)CN1CCN(c2ccccc2)CC1` (stereo unspecified), the cell count in [1] was 605. Besides, the inhibition was -6.5% (inactive) in assay [1]; -69.1% (inactive) in assay [3]; 25.1% (inactive) in assay [5]; 19.7% (inactive) in assay [11]; 17.9% (inactive) in assay [12]; 40.8% (inactive) in assay [13]. In addition, the inhibition of aggregation in assay [2] is -0.5% (inactive). Further, the nuclei count in [2] amounted to 108%; in [3], 122%. Moreover, the results for the z-score in [4] (setting [14]), in [4] (setting [15]) and in assay [4] (setting [16]) were 0.00928, 0.0558 and -0.225, respectively. The fluorescence slope in [6] is -0.455 (inactive). For the same compound, the NADPH fluorescence slope in [7] was -1.7e-06 (inactive). Moreover, the slope in [8] was 0.00502 (inactive). Moreover, the compound was classed as inactive in assay [10].
Turning to `CC(=O)NCCCCCCNC(C)=O`, the cell count in [1] was 515. Besides, the inhibition is -2% (inactive) in assay [1]; 5.3% (inactive) in assay [3]; 10.2% (inactive) in assay [5]; 20.9% (inactive) in [11]; 9.84% (inactive) in [12]; 44.8% (inactive) in [13]. Besides, the inhibition of aggregation in assay [2] was -11.6% (inactive). Besides, the nuclei count in assay [2] stood at 101%; in [3], 114%. In addition, the z-score in assay [4] (setting [14]) was -1.8; in assay [4] (setting [15]), 0.662; in [4] (setting [16]), 0.679. Besides, the fluorescence slope in [6] is -0.45 (inactive). Also, the NADPH fluorescence slope in [7] was -5.8e-05 (inactive). Moreover, the slope in [8] was 0.00491 (inactive). Also, the compound was called inactive in [10].

As usually defined, the inhibition is the drop in the measured response relative to a control, in per cent.
